In PubChem BioAssay AID1345085 (National Center for Advancing Translational Sciences (NCATS), 2018):
Inconclusive results are not listed. Unmarked numbers belong to inactive results. The source made the active and inactive calls. Calls come from the whole dose curve; as a rule, active = well fitted cell-killing curve with a large enough effect; inconclusive = small, poorly fitted or top-dose-only effect, or effect the other way; inactive = no such curve, though single readings can be large or run the other way.

System: CASKI
Test: Confirmatory qHTS for gynecologic anti-cancer compounds from libraries of approved drugs and bioactive compounds; note: nearly all actives have a fitted effect of over 55% in size
Conditions: gynecologic cancer cell panel viability, ATPlite luminescence, 48 h; series mostly up to 57.6 µM
Method in brief: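 1,000 cells/well; 16 h pre-incubation 37 C, 5% CO2; pin-transferred cpd in DMSO, 11 conc (1:3), 57.5 uM–0.977 nM; 48 h; ATPlite, 15 min RT; luminescence → IC50.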
% is set by controls: 0 for no effect and ±100 for the full control effect; potency is the fitted concentration of half-maximal effect.

Row | Compound | Potency | activity change, negative = viability loss
1 | Fc1cc(-c2cccc3ncc(-c4cnn(C5CCNCC5)c4)nc23)cc(F)c1CN1CCOCC1 | 34.3 µM (active) | 
2 | S=c1nc[nH]c2nc[nH]c12 | 4.85 µM (active) | 
3 | CCCC(Nc1nc(-c2ccc(NC(=O)NCC)c(OC)c2)ncc1C)c1cccnc1 (centres undefined) | inactive | 
4 | CCCCc1oc2ccc(NS(C)(=O)=O)cc2c1C(=O)c1ccc(OCCCN(CCCC)CCCC)cc1 | 27.3 µM (active) | 
5 | CNC(=O)c1nn(C)c2c1C(C)(C)Cc1cnc(Nc3ccc(N4CCN(C)CC4)cc3)nc1-2 | 10.9 µM (active) | 
6 | Cc1nc(N)sc1-c1ccnc(Nc2ccc(N3CCOCC3)cc2)n1 | 24.3 µM (active) | 
7 | OCCNC1CCCc2c1[nH]c1ccc(-c3ccccc3)cc21 (centres undefined) | 30.6 µM (active) | 
8 | O=C(Nc1cn[nH]c1-c1nc2ccc(CN3CCOCC3)cc2[nH]1)NC1CC1 | 2.73 µM (active) | 
9 | Cc1nc(N)ncc1-c1nc(N2CCOCC2)c2sc(C(C)(C)O)cc2n1 | 0.769 µM (active) | 
10 | Nc1ccccc1NC(=O)c1ccc(CNC(=O)OCc2cccnc2)cc1 | 15.3 µM (active) | 
11 | NC(=O)c1cccc2cn(-c3ccc([C@@H]4CCCNC4)cc3)nc12 | inactive | 
12 | Cc1ccc(C(N)=O)cc1Nc1nccc(-c2cn(C(C)C)c3cnccc23)n1 | 17.2 µM (active) | 
13 | CC(=O)c1cnc2ccc(-c3cc(Cl)c(O)c(Cl)c3)nc2c1NC1CCC(CN(C)C)CC1 (centres undefined) | 0.559 µM (active) | 
14 | O=C(CCCCCCNC(=O)c1cnc(N(c2ccccc2)c2ccccc2)nc1)NO | 21.7 µM (active) | 
15 | Nc1ccc(-c2ccc3ncc4ccc(=O)n(-c5cccc(C(F)(F)F)c5)c4c3c2)cn1 | 1.93 µM (active) | 
16 | CC[C@]1(O)C[C@H]2CN(CCc3c([nH]c4ccccc34)[C@@](C(=O)OC)(c3cc4c(cc3OC)N(C=O)[C@H]3[C@@](O)(C(=O)OC)[C@H](OC(C)=O)[C@]5(CC)C=CCN6CC[C@]43[C@@H]65)C2)C1 | inactive | 
17 | Cc1csc(NC(=O)c2sc3nc4c(c(C(F)(F)F)c3c2N)CCC4)n1 | 5.44 µM (active) | 

Row | Compound | Potency | activity change, negative = viability loss
18 | CC[C@H](CC#N)OC(=O)N[C@@H](C)c1cccc(NC(=O)Nc2ccc(-c3cnco3)c(OC)c2)c1 | inactive | 
19 | NC(=O)c1cnc(-c2ccc(C3(N)CCC3)cc2)c(-c2ccccc2)c1 | 21.7 µM (active) | 
20 | CN(C)/N=N/c1nc[nH]c1C(N)=O | inactive | 
21 | CCCc1nn(C)c2c(=O)[nH]c(-c3cc(S(=O)(=O)N4CCN(C)CC4)ccc3OCC)nc12 | inactive | 
22 | CN(C)c1ccc(-c2nc3ncc(Cl)c(N4CCN(CC(=O)Nc5nccs5)CC4)c3[nH]2)cc1 | inactive | 
23 | CCC(=O)N1CCN(c2ccc(-n3c(=O)ccc4cnc5ccc(-c6cnc7ccccc7c6)cc5c43)cc2C(F)(F)F)CC1 |  | -25.9% [at 10.7 µM]
24 | Cc1[nH]c2ccccc2c1CCNCc1ccc(/C=C/C(=O)NO)cc1 | 0.611 µM (active) | 
25 | Cn1c(=O)c(-c2c(Cl)cccc2Cl)cc2cnc(Nc3cccc(C(=O)O)c3)nc21 | 3.06 µM (active) | 
26 | CN1CCN(Cc2ccc(NC(=O)Nc3ccc(Oc4cc(NC(=O)C5CC5)ncn4)cc3)cc2C(F)(F)F)CC1 | 0.611 µM (active) | 
27 | COc1cc(Nc2c(C#N)cnc3cc(OCCCN4CCN(C)CC4)c(OC)cc23)c(Cl)cc1Cl | 24.3 µM (active) | 
28 | Cc1c(C)n(Cc2ccc(-c3ccccc3C(=O)O)cc2)c2ccc(C(=O)N[C@@H](C)c3ccc([N+](=O)[O-])cc3)cc12 | inactive | 
29 | Cc1ccc(C(=O)Nc2ccc(CN3CCN(C)CC3)c(C(F)(F)F)c2)cc1C#Cc1cnc2cccnn12 | 21.7 µM (active) | 
30 | Cn1cc(-c2ccc3ncc(Cc4ccc5ncccc5c4)n3n2)cn1 | inactive | 
31 | O=C(c1ccc(F)c(F)c1Nc1ccc(I)cc1F)N1CC(O)([C@@H]2CCCCN2)C1 | 17.2 µM (active) | 
32 | c1nc2nc(Nc3ccc(N4CCOCC4)cc3)nc(NC3CCCCC3)c2[nH]1 | 7.49 µM (active) | 
33 | C[C@@H](Oc1cc(-c2cnn(C3CCNCC3)c2)cnc1N)c1c(Cl)ccc(F)c1Cl | 24.3 µM (active) | 
34 | Cc1cc(C(C)Nc2ccccc2C(=O)O)c2nc(N3CCOCC3)cc(=O)n2c1 (centres undefined) | 6.85 µM (active) | 
